# Data reported in PubChem BioAssay (NCI).
# Compounds without any hit were thinned out: in the full panel of roughly 83,000, 20% have a hit.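 Negative percent growth values reflect cell death: -40 means 40% of the cells present at the start died, and -100 means all died.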 A number with no mark means an inactive call. Activity calls are given as the source filed them. Rule for the calls: active = growth percent below 10; inactive = the rest.
# Tested on: HL-60(TB) leukemia
# Experiment: NCI-60 one-dose screen, 48 h (100 = growth as untreated, 0 = no growth, -100 = all killed)
# Settings: 10 µM unless noted
row,Structure (SMILES),growth
1,COc1ccc2ncc(C#Cc3cncc(C(=O)Nc4ccc(CN5CCN(C)CC5)c(C(F)(F)F)c4)c3)n2n1,-60.2% (active)
2,COc1ccc(NC(=O)Cn2c(/C=C/c3ccc([N+](=O)[O-])cc3)nc3ccccc3c2=O)cc1,112%
3,COc1cc2c(c(OC)c1OC)C(=O)CC(c1cccc(NC(=O)c3cccc([N+](=O)[O-])c3)c1)O2 (centres undefined),26.1%
4,COc1cc(-c2ccc(/C=N/NC(=O)c3[nH]c4ccc(Br)cc4c3-c3ccccc3)o2)cc(OC)c1OC,99.3%
5,NNc1ncnc2sc3c(c12)CCN(Cc1ccccc1)C3,18.8%
6,CN1CCN(Cc2ccc(C(=O)Nc3cccc(Nc4ccc5c(O)cccc5n4)c3)cc2C(F)(F)F)CC1,-34.1% (active)
7,COCOc1cc2oc(C(=O)N[C@@H](Cc3ccccc3)C(O)C(=O)NCc3ccccc3)c(C)c(=O)c2cc1OCOC (some centres undefined),96.5%
8,CC(=O)OC[C@@]1(C)C2CC[C@]3(C)C(CC=C4C5CC(C)(C)CC[C@]5(C(=O)Nc5ccccc5)CC[C@]43C)[C@@]2(C)C[C@@H](OC(C)=O)[C@@H]1OC(C)=O (some centres undefined),22.6%
9,COc1ccc(OC)c(Cn2cc(C#N)c(N)c2C(=O)c2ccc(Br)cc2)c1,20.7%
10,O=C(CN1C(=O)/C(=C/c2ccccc2Cl)SC1=S)N1CCOCC1,90.2%
11,Cc1ccc(C2CC(c3ccc(S(=O)(=O)NCCNc4nc(N(C)C)nc(N5CCOCC5)n4)cc3)=Nc3c(N)nc(N)nc3N2)cc1 (centres undefined),35.8%
12,CNCc1cccc2c1OCCCCCC[C@@](C)(O)CC1(CC1)S(=O)(=O)c1ccc(cc1)-c1cnc(N)c(n1)C(=O)N2,-61.1% (active)
13,COc1cc(-c2nc3cc(Cl)c(Cl)cc3[nH]2)ccc1OCc1nnc(-c2ccc(Br)cc2)o1,-62% (active)
14,O=C(CN1CCN(c2ncnc3c2cnn3-c2ccccc2)CC1)Nc1ccc(Br)cc1,64.3%
15,C#CCOc1ccc(/C=N/Nc2nc(-c3ccc(F)cc3)cs2)cc1OC,25.2%
16,CC(/C=C1\SC(=S)N(CCCC(=O)NC(CC(C)C)C(=O)O)C1=O)=C\c1ccccc1 (centres undefined),63.4%
17,O=C(CSc1nc2ccccc2c(=O)[nH]1)NCCN1CCCCC1,94.4%

row,Structure (SMILES),growth
1,COc1cc2oc(-c3cccc(C(=O)Nc4ccc(Cl)cc4)c3)cc(=O)c2c(OCCN)c1OC,-56.5% (active)
2,Cc1cc2nc3c4ccccc4n(CCNCCN(C)C)c3nc2cc1C,-0.721% (active)
3,CN(C)c1ccnc(CNCCSC2(c3ccc(C(F)(F)F)cc3)c3ccccc3C=Cc3ccccc32)c1,-34.1% (active)
4,COc1cnc2c(c1)C(=O)c1c-2n(CCCNC(C)C)c(=O)c2cc(OC)c(OC)cc12,62.8%
5,CN(C)c1nc(NCCNS(=O)(=O)c2ccc(C3=Nc4c(N)nc(N)nc4NC(c4ccc(F)cc4)C3)cc2)nc(Nc2ccc(F)cc2)n1 (centres undefined),-25.1% (active)
6,COc1ccc(/C=C/c2nc3ccccc3c(=O)n2CC(=O)Nc2ccc(Cl)cc2)cc1,96.2%
7,OCCn1cc(-c2nc3ccc4[nH]ncc4c3c3c2CCCC3)cn1,45.2%
8,CN1CCN(c2ccc(C(=O)/C=C/c3cc(C(F)(F)F)ccc3Cl)cc2)CC1,-29.3% (active)
9,COC(OC)C1=C(C)OC(N)=C(C#N)C12C(=O)Nc1ccccc12 (centres undefined),67.6%
10,Cn1cc(-c2cc3nc(-c4c[nH]c5ccccc45)cc(N)n3n2)c2cc(Cl)ccc21,-24.8% (active)
11,CN(C)c1ccnc(CNCCSC2(c3ccc(C(F)(F)F)cc3)c3ccccc3CCc3ccccc32)c1,-41.9% (active)
12,COc1ccc2[nH]cc(-c3cc4nc(-c5cn(C)c6ncccc56)cc(N)n4n3)c2c1,-35.4% (active)
13,O=C1CC(c2ccc(I)cc2)OC2C=Cc3ccccc3C12 (centres undefined),89%
14,O=C(Nc1cccc(-c2cn(-c3ccc4oc(=O)ccc4c3)nn2)c1)Nc1cc(C(F)(F)F)cc(C(F)(F)F)c1,34.3%
15,N#Cc1c(-c2ccc(Cl)cc2)cc(-c2ccccc2)nc1OCc1ccccc1,77.3%
16,N#Cc1c(-c2ccc(Cl)cc2)nc2n[nH]c(-c3ccc(Cl)cc3)c2c1-c1ccc(C(F)(F)F)cc1,1.12% (active)
17,O=C(c1ccc(O)cc1)C1[C@H](c2ccccc2Br)[C@@H](c2ccccc2)NC12C(=O)Nc1ccc(Cl)cc12 (some centres undefined),-17.3% (active)
